Measurements as given in PubChem BioAssay (NCATS).
“And” between values parts separate entries of the source, which are not always exact repeats. Identical values can stand only once. Unmarked numbers belong to inactive results. Calls come from the whole dose curve.

assay: qHTS drug screen for cell cycle checkpoint inhibitors in PARPi-resistant BRCA-mutant ovarian cancer cell lines. (AID 1963452); settings: PEO1/OlaR viability, CellTiter-Glo luminescence, 96 h; active compounds read low
Outline: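 PEO1, PEO4 and PEO1/OlaR ovarian cancer cells, 600 per well, exposed 96 h at 37C to a dilution series. Viability read by CellTiter-Glo luminescence, normalized to DMSO and empty wells; activity summarized as Z-AUC.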

SMILES	Z-AUC
Cc1c(C)c2c(c(C)c1O)CCC(C)(COc1ccc(CC3SC(=O)NC3=O)cc1)O2 (stereo unspecified)	0.635
N[C@@H]1CONC1=O	-0.0127
O=c1[nH]cnc2[nH]ncc12	-0.687
CC(C[N+](C)(C)C)OC(N)=O (stereo unspecified)	1.18
O=C(C1CC1)N1CC[C@@H](Cn2c(-c3ccc(-c4ccc5occc5c4)cc3)nc3cnccc32)C1	0.419
Cc1[nH]c(=O)c(C#N)cc1-c1ccncc1	-0.809
Cc1n[nH]c(C)c1Cc1sc2c(c1C(=O)N1C[C@H](O)CO1)c(=O)n(C)c(=O)n2CC(C)C	-0.106
CCN(CC)CCCC(C)Nc1nc(C)cc(Nc2ccc3nc(C)cc(N)c3c2)n1 (stereo unspecified)	0.723
CC[C@@H](C)[C@H](NC(=O)[C@H](CC1CCCCC1)NC(=O)c1ccno1)C(=O)N1CCC2(CCc3ccccc32)CC1	-0.29
Cc1cnc(NC(=O)C2=C(O)c3ccccc3S(=O)(=O)N2C)s1	0.682 and 1.14 and 0.871
C1COC(NC(C2CC2)C2CC2)=N1	-0.361
O=NN(CCCl)C(=O)NCCCl	0.732
C#Cc1cccc(Nc2ncnc3cc(OCCOC)c(OCCOC)cc23)c1	-0.425
NS(=O)(=O)c1cc2c(cc1Cl)NC=NS2(=O)=O	0.885
CC(c1cc2ccccc2s1)N(O)C(N)=O (stereo unspecified)	-0.588
COc1nc(-c2ccc3c(c2)OCO3)n(-c2ccc(NC(=O)CSc3ccccc3)cc2)n1	1.83
